Most compounds without a hit are left out; they make up all but 1.8% or so of the library.
LYPLA2 counter: LYPLA2 inhibitors, primary screen, counter-screen for PME1 inhibitor project, biochemical, fluorescence polarization, FP-Rh probe ABPP | AID 2177, 2009 | 0.38% of 320,000 active | recombinant LYPLA2 | Acyl-protein thioesterase 2 (Homo sapiens), O95372 | inhibition, % at 5.9 µM;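 active means inhibition above the screen-wide mean plus 3 SD, limit set per campaign, cut at about 26% in these data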
Target sequence (O95372 whole entry, looked up): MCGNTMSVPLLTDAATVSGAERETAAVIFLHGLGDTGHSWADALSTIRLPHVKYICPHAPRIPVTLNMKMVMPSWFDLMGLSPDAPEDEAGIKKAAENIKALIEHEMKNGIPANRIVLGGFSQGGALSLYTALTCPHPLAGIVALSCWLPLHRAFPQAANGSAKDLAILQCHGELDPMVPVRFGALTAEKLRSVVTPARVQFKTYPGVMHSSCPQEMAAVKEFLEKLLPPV
GSTO1 counter: inhibitors of recombinant GSTO1, primary screen, counter-screen for RBBP9 inhibitor project, biochemical, fluorescence polarization; Glutathione S-transferase omega-1 (Homo sapiens), P78417; activity-based probe fluorescence polarization; inhibition, % at 5.96 µM; 1.1% of 300,000 active; AID 1974, 2009;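 active means inhibition above the campaign mean inhibition plus 3 SD, cut at about 35% in these data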
Target sequence (P78417 whole entry, looked up): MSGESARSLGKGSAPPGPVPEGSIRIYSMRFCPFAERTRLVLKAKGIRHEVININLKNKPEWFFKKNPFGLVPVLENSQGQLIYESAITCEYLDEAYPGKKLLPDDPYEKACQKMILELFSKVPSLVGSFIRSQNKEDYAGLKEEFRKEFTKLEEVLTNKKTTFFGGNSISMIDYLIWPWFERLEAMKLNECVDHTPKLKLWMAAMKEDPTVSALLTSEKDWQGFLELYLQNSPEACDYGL
PME-1 primary: PME-1 inhibitors via competitive probe labeling, primary screen, biochemical, fluorescence polarization, FP-Rh probe, HTS | Protein phosphatase methylesterase 1 (Homo sapiens), Q9Y570 | recombinant PME-1 | inhibition, % at 5.9 µM | 0.53% of 320,000 active | AID 2130, 2009;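 active means inhibition above the campaign mean of all compounds plus 3 SD, cut at about 26% in these data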;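 further: competitive labeling of PME-1 active site by serine hydrolase directed probe; inhibitors block probe labeling so polarization falls and inhibition rises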
Fam108B inh: mouse Fam108B serine hydrolase inhibitors, primary screen, counter-screen for RBBP9 inhibitor project, biochemical, fluorescence polarization; inhibition, % at 9.51 µM; 0.33% of 300,000 active; recombinant Fam108B, FP-Rh probe fluorescence polarization;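 active means inhibition above the screen mean inhibition plus 3 SD, computed separately per campaign, cut at about 18% in these data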;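 further: inhibitors lower polarization as less probe binds the enzyme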
PAD4 FP inh: human PAD4 inhibitors, primary screen, biochemical, fluorescence polarization, 1536-well format | recombinant PAD4, RCA probe fluorescence polarization | inhibition, % at 6.36 µM | 0.41% of 330,000 active | AID 485272, 2010;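 active means percent inhibition above a cutoff equal to the mean of all tested compounds plus 3 SD, cut at about 15% in these data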
LYPLA1 counter: LYPLA1 inhibitors, primary screen, counter-screen for PME1 inhibitor project, biochemical, fluorescence polarization, FP-Rh probe ABPP; Acyl-protein thioesterase 1 (Homo sapiens), O75608; recombinant LYPLA1; inhibition, % at 5.9 µM; 0.16% of 320,000 active;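 active means inhibition above the mean of all tested compounds plus 3 SD, set per campaign, cut at about 14% in these data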;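 further: inhibitors block serine hydrolase probe labeling of LYPLA1 so polarization falls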
GSTO1 confirm: GSTO1 inhibitor hit confirmation, counter-screen for RBBP9 inhibitor project, biochemical, fluorescence polarization, triplicate; shares compounds with GSTO1 counter; recombinant GSTO1, probe fluorescence polarization; inhibition, % at 5.96 µM; 54% of 2,400 active; AID 2176, 2009;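 active means inhibition above the primary screen's cutoff, its mean inhibition plus 3 SD, cut at about 35% in these data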;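 further: loss of polarization as inhibitors block binding of rhodamine sulfonate ester activity probe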
GSTO1 recomb ABPP: inhibitors of purified human GSTO1, late-stage follow-up, biochemical, gel ABPP, SE-Rh probe, percent inhibition | shares compounds with GSTO1 counter | recombinant GSTO1, gel ABPP SE-Rh probe fluorescence | inhibition, % at 1 µM | 30% of 130 active;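 active means inhibition of the enzyme GSTO1 above about 75%, limit read from the data; inactive means inhibition below that limit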
Large screens that a line does not name were inactive (follow-up assays come after a bar, where shown).

CCN(CC(=O)NC(C)(C)C)C(=O)CCl	GSTO1 counter 67.1 | GSTO1 confirm 85.6 | GSTO1 recomb ABPP inactive
C(=C\c1cccc2ccccc12)/c1nnc(-c2cccs2)o1	none
Cc1[nH]c2ccccc2c1C(=O)COC(=O)c1ccc([N+](=O)[O-])s1	GSTO1 counter 52 | GSTO1 confirm inactive
COC1(OC)N=C(N)C2(C#N)C(c3cccc(Oc4ccccc4)c3)C12C#N (centres undefined)	GSTO1 counter 64.7 | GSTO1 confirm inactive
CN(C)Cc1cc(O)c(CN(C)C)cc1O	GSTO1 counter 53 | GSTO1 confirm inactive
O=C(Cc1ccccc1)NC1(O)C(=O)c2ccccc2C1=O	GSTO1 counter 72 | GSTO1 confirm 75
CC(=O)Nc1ccc(NC(=O)C(C)OC(=O)CNS(=O)(=O)c2ccc(Br)cc2Cl)cc1 (centres undefined)	none
CC(C)(C)S(=O)(=O)c1cnc(N2CCOCC2)nc1N	none
COc1ccc(-c2nc3scc(-c4ccc(OC)c(OC)c4)c3c(=O)o2)cc1	none
CN(Cc1ccc(Cl)cc1Cl)C(=O)CN1C(=O)NC2(CCCC2)C1=O	none
CC(=O)N(Cc1ccc(F)cc1)c1cccc(C)c1C	none
Cc1nn(-c2ccc(Cl)cc2)c2[nH]c(CCl)cc(=O)c12	GSTO1 counter 97 | GSTO1 confirm 98 | GSTO1 recomb ABPP inactive
CCOC(=O)N1CCN(CC(=O)Nc2ccc(F)cc2F)CC1	GSTO1 counter 43 | GSTO1 confirm inactive
Cc1ccccc1C(=O)N1CCC(C(=O)NCCc2ccc(S(N)(=O)=O)cc2)CC1	none
O=C(/C=C/c1ccc(O)c(O)c1)NC(=O)c1ccccc1O	GSTO1 counter 55 | GSTO1 confirm inactive
Cc1cccc(-c2nnc(SCCOc3ccc4c(C)cc(=O)oc4c3)o2)c1	GSTO1 counter 40.2 | GSTO1 confirm inactive
Cc1ccc(OCc2nc(-c3ccccn3)no2)c(Br)c1	none
Cc1cc(Sc2nc(N(C)C)nc(N(C)C)n2)nc(Cl)n1	none
[O-][n+]1c2ccccc2[n+]([O-])c2cc(O)ccc21	none
Cc1ccc(S(=O)(=O)N(CC2CO2)c2ccccc2[N+](=O)[O-])cc1 (centres undefined)	GSTO1 counter 78 | GSTO1 confirm 93 | GSTO1 recomb ABPP inactive
CC(N=Cc1cccc(O)c1O)c1ccccc1 (centres undefined)	GSTO1 counter 77 | GSTO1 confirm 54
O=[N+]([O-])c1cc([N+](=O)[O-])c(Oc2cncc(Cl)c2)cc1NC1CCCCCCC1	none
Cc1cc(C(=O)OCC(=O)Nc2cc(S(=O)(=O)N(C)C)ccc2Cl)c2ccccc2n1	none
CCC1CCCCN1C(=O)C(=O)c1cn(CC(=O)N(CC)CC)c2ccccc12 (centres undefined)	GSTO1 counter 39.7 | GSTO1 confirm inactive
COc1ccccc1NS(=O)(=O)c1ccc(C)c(NC(=O)C2CCCO2)c1 (centres undefined)	none (no result: GSTO1 counter, Fam108B inh)
CS(=O)(=O)N(CC(=O)NCCSCc1c(F)cccc1Cl)c1cccc([N+](=O)[O-])c1	none
Cc1nn(-c2ccccc2)c2c1C(c1cccs1)C(C#N)=C(N)O2 (centres undefined)	none
Cc1ccc(NC2=C(N3CCCCC3)C(=O)c3ccccc3C2=O)cc1	GSTO1 counter 65 | GSTO1 confirm 46
Cc1cc(Nc2cccc(C(=O)O)c2)n2ncnc2n1	GSTO1 counter 86 | GSTO1 confirm inactive
CCOC(=O)c1c(C)n(-c2ccccc2)c2ccc(OCCN(C)C)cc12	none
Cc1nc2scc(-c3cccs3)c2c(=O)o1	none
COc1ccc(/C=C2\SC(=S)N(CCCC(=O)Nc3cccc(C(=O)O)c3)C2=O)cc1OC	none
COc1cc(/C=C2\N=C3CCCCCN3C2=O)ccc1O	none
COC(=O)C1CCN(C(=O)COC(=O)c2oc3ccc(OC)cc3c2C)CC1	none
O=C(CCl)N1N=C(c2cccs2)CC1c1ccco1 (centres undefined)	GSTO1 counter 92 | GSTO1 confirm 100
O=c1cc(CCl)nc(Cc2c(Cl)cccc2Cl)[nH]1	GSTO1 counter 93 | GSTO1 confirm 97 | GSTO1 recomb ABPP 82
C1CCC(C23CC4CC(CC(C4)C2)C3)NC1 (centres undefined)	none
O=C(O)CN1C(=O)/C(=C\c2cccc(OCc3ccccc3)c2)SC1=S	GSTO1 counter 40 | GSTO1 confirm inactive
CN(C)c1ccc(CC2C(=O)Nc3ccccc32)cc1 (centres undefined)	GSTO1 counter 48 | GSTO1 confirm inactive
O=C(Cc1nnc(NC(=O)c2ccccc2)s1)N/N=C\c1ccc(O)c(O)c1	GSTO1 counter 39 | GSTO1 confirm inactive
CCCN1Cc2cc(OC)ccc2-c2ccccc2S1(=O)=O	none (no result: LYPLA2 counter, GSTO1 counter, PME-1 primary, Fam108B inh, LYPLA1 counter)
Cc1cc(C)c2c(CN3CCCCC3)cc(=O)oc2c1	none
O=[N+]([O-])c1ccccc1S(=O)(=O)N(CC1CO1)c1ccccc1 (centres undefined)	GSTO1 counter 98 | GSTO1 confirm 100 | GSTO1 recomb ABPP inactive
CO[C@H]1/C=C/O[C@@]2(C)Oc3c(C)c(O)c4c(O)c(c(C=NN5CCN(C)CC5)c(O)c4c3C2=O)NC(=O)/C(C)=C\C=C\[C@H](C)[C@H](O)[C@@H](C)[C@@H](O)[C@@H](C)[C@H](OC(C)=O)[C@@H]1C	GSTO1 counter 62 | GSTO1 confirm 55
O=C1CC(N(O)c2ccccc2)C(=O)N1c1cc(Cl)cc(Cl)c1 (centres undefined)	GSTO1 counter 68.2, PME-1 primary 34.4, PAD4 FP inh 15.4 | GSTO1 confirm inactive
COC(=O)CCCC1=CC2=C(c3ccccc3)C(=O)C(C)(OC(=O)C3CCCC3)C(=O)C2=CN1CC(C)C (centres undefined)	GSTO1 counter 52 | GSTO1 confirm inactive
Clc1cccc(CN2CCN(c3nc4nonc4nc3NC3CC3)CC2)c1	none
CCOC(=O)C1=C(Cn2cnc3ccccc32)NC(=O)NC1c1ccc(OC)cc1 (centres undefined)	none
Oc1ccc(NCc2ccccc2OCc2ccccc2)cc1	GSTO1 counter 84 | GSTO1 confirm inactive
Cc1ccc(F)c(NC(=O)c2c(-c3ccccc3)noc2C)c1	none
CCCCC(C(=O)O)C(C)CC(=O)NNC(=O)c1ccco1 (centres undefined)	none

Source: PubChem (The Scripps Research Institute Molecular Screening Center)
